Measurements published in the supplement of paper PMC10849652.
About 7,900 targets were measured; listed, in parts, are those with a hit and a random draw of the rest. About 0.6% of all pairs of compound and target were hits.

These targets were tested with C1=CC2=C(C=CC(=C2)/C=C\3/C(=O)NC(=NCC4=CC=CS4)S3)N=C1 (assay: log2 fold change, soluble protein after heating vs DMSO (PISA); higher = thermal stabilisation; K562 cells, 10 uM, 30 min; active = over 0.2 and 3.5 SD of the protein, either way, in both replicates (recomputed)).
Outline: (§1)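 K562 cells at 2×10^6 cells/mL were exposed to 10 μM compound for 30 min, then aliquots were heated for 3 min across 48°C-58°C, pooled, and extracted in PBS containing 0.5% NP-40 at 4°C. The supernatant after 21,000xg for 90 min was taken as soluble protein and measured by TMTpro 16plex LC-MS/MS with channel sums equalised. Thermal stability is reported relative to control samples, with values from duplicates. Fold changes are given on a log2 scale.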

Sequence of UniProt Q99805 (Q99805 whole entry, looked up): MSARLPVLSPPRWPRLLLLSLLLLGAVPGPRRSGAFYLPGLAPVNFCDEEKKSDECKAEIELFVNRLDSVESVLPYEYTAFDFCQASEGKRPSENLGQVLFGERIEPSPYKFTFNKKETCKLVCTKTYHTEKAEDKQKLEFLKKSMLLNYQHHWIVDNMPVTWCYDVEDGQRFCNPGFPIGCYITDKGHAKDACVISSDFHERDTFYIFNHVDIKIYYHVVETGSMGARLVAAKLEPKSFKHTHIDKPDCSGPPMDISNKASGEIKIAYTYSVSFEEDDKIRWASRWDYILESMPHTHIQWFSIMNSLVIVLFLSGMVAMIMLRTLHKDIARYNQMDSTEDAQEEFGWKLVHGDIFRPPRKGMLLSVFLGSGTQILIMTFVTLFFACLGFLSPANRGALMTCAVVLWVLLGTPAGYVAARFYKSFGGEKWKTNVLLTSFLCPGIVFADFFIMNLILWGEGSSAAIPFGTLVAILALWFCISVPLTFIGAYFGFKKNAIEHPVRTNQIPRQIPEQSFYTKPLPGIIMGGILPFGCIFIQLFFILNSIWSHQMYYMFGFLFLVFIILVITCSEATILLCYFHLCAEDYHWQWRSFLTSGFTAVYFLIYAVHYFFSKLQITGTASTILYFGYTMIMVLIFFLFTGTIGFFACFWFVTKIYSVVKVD
Sequence of UniProt Q7L7X3 (Q7L7X3 whole entry, looked up): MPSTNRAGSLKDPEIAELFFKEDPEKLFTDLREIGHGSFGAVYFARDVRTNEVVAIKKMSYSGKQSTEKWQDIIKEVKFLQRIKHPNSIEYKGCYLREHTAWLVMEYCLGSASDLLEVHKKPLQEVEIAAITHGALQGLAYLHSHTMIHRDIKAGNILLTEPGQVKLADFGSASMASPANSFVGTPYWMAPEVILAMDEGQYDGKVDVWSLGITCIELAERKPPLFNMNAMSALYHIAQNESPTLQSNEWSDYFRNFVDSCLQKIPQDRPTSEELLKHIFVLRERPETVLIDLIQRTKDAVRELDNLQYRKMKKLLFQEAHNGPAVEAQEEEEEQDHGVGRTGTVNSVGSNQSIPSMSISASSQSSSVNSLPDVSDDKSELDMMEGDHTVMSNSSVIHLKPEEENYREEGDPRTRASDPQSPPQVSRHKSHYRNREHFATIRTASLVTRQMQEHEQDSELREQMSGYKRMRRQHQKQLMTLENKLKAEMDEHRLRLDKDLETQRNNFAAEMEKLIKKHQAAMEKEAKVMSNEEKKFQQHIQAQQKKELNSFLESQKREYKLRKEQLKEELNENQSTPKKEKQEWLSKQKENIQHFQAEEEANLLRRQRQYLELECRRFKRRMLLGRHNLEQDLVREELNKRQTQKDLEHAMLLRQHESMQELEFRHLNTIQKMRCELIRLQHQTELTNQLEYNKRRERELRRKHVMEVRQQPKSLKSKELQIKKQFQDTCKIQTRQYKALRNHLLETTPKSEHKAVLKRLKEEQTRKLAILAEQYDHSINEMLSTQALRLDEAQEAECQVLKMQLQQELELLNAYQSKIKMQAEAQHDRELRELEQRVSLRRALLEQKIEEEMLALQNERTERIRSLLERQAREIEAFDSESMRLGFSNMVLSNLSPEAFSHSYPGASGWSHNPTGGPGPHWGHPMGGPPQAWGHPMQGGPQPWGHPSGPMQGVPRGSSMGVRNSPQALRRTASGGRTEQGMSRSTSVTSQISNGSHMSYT
Sequence of UniProt P30626 (P30626 whole entry, looked up): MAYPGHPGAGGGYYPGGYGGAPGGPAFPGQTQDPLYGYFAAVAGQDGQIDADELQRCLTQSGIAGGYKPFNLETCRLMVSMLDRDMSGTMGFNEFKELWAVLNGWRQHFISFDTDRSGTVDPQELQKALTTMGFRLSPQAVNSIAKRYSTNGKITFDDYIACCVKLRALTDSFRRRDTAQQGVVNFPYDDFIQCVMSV
Sequence of UniProt O60493 (O60493 whole entry, looked up): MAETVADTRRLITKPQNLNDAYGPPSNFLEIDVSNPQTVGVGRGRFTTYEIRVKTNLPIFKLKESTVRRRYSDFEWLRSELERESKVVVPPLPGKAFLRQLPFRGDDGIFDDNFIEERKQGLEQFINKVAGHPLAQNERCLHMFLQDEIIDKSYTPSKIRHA
Sequence of UniProt Q969G3 (Q969G3 whole entry, looked up): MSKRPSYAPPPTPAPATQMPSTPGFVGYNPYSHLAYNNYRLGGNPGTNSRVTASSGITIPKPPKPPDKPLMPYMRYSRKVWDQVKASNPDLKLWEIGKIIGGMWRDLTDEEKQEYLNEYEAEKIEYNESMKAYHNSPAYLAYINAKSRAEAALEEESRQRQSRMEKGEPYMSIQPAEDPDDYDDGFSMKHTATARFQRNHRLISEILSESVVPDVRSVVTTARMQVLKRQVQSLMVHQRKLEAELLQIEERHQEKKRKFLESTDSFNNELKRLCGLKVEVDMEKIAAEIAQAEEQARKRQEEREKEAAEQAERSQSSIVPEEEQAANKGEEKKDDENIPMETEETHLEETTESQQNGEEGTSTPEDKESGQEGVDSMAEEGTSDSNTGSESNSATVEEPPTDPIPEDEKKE
Sequence of UniProt Q9UH99 (Q9UH99 whole entry, looked up): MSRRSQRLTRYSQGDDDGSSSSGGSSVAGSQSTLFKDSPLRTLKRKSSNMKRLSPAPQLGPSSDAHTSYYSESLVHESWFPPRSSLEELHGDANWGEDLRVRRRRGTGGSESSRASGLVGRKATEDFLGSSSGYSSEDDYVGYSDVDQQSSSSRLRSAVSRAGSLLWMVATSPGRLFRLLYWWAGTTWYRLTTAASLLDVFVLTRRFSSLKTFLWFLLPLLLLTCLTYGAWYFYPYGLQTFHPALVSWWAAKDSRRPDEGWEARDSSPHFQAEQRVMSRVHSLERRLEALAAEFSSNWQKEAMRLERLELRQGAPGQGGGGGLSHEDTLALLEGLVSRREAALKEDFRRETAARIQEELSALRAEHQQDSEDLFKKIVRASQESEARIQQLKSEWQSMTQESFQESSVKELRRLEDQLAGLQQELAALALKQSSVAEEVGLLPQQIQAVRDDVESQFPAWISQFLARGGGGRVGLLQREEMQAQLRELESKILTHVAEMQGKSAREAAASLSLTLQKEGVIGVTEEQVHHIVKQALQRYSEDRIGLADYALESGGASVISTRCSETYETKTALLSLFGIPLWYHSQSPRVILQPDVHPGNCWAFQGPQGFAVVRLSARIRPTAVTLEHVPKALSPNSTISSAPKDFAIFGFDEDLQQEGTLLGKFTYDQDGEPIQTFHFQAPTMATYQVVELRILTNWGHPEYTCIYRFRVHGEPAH
Sequence of UniProt O75663 (O75663 whole entry, looked up): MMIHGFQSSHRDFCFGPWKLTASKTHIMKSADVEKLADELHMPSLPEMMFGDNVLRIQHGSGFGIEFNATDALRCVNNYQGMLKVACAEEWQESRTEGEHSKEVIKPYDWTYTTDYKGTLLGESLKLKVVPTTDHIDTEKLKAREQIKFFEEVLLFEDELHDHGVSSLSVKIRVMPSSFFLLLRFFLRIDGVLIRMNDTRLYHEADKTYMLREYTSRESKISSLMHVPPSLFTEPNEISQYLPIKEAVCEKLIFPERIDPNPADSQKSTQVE
Sequence of UniProt P08579 (P08579 whole entry, looked up): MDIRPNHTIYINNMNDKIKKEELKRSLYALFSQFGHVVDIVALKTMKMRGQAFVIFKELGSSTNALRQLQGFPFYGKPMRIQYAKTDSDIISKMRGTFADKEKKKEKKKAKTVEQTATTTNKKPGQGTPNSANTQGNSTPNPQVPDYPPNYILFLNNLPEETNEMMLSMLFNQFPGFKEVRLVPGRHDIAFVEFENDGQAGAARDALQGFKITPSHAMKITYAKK
Sequence of UniProt Q9NXE4 (Q9NXE4 whole entry, looked up): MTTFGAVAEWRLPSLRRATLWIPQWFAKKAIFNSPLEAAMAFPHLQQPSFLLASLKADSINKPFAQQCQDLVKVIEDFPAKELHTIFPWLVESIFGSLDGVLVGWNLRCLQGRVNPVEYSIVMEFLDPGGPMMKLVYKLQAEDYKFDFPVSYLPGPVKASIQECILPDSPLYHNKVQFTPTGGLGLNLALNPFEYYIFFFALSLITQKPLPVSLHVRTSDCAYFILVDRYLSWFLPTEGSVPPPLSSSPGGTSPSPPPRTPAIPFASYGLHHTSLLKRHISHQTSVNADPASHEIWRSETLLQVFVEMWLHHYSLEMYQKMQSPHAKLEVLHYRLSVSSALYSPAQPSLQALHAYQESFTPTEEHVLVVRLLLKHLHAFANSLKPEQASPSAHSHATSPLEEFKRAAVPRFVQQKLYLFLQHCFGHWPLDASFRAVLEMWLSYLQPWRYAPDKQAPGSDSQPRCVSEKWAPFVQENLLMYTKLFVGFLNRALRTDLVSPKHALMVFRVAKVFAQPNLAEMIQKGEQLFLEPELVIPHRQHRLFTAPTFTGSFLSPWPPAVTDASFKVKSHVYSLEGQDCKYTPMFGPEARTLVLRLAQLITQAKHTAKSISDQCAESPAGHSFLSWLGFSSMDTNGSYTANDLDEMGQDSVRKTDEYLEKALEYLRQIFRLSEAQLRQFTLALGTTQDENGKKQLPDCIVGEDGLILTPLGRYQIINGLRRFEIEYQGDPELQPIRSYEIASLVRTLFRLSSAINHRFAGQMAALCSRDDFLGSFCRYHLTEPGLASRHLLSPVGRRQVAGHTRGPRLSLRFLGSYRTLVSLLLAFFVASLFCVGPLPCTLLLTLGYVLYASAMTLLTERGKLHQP
Sequence of UniProt Q9Y5L4 (Q9Y5L4 whole entry, looked up): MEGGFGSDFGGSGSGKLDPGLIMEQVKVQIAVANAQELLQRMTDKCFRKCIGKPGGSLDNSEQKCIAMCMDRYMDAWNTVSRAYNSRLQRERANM
Sequence of UniProt O00193 (O00193 whole entry, looked up): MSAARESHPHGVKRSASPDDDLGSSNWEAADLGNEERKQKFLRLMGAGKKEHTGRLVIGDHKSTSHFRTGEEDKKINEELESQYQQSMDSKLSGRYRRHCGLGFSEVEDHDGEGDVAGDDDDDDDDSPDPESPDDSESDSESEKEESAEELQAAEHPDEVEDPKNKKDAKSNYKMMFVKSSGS

log2 fold change, inactive:
TM9SF2 (UniProt Q99805) 0.027
TIPRL (UniProt O75663) 0.049
SREK1 isoform 2 (UniProt Q8WXA9) -0.149
SNX3 (UniProt O60493) 0.078
STXBP2 isoform 3 (UniProt Q15833) 0.096
SMPD4 isoform 4 (UniProt Q9NXE4) 0.098
TIMM13 (UniProt Q9Y5L4) 0.003
SPTBN1 (UniProt Q01082) 0.03
SUN2 (UniProt Q9UH99) -0.012
TAOK1 (UniProt Q7L7X3) -0.033
SMARCE1 (UniProt Q969G3) 0.009
SRI (UniProt P30626) 0.09
SNRPB2 (UniProt P08579) -0.034

Each target was assayed with C1=CC2=NC=CN=C2C=C1/C=C/3\C(=O)NC(=O)S3 in the same assay as above.
Outline: as §1

log2 fold change, inactive:
TBC1D23 (UniProt Q9NUY8) 0.021
TFB2M (UniProt Q9H5Q4) 0.019
TGFBRAP1 (UniProt Q8WUH2) 0.062
SNX9 (UniProt Q9Y5X1) 0.014
THRAP3 (UniProt Q9Y2W1) -0.002
SRRM2 (UniProt Q9UQ35) 0.014
SSX2 (UniProt Q16385) 0.044
SMAP (UniProt O00193) 0.073
SMARCA5 (UniProt O60264) 0.078
SPAG9 (UniProt O60271) 0.039
SURF1 (UniProt Q15526) 0.055
TANGO6 (UniProt Q9C0B7) 0.057
SYNE1 (UniProt Q8NF91) -0.02
STAM2 (UniProt O75886) 0.01
SRSF2 (UniProt Q01130) -0.032
SMAD9 (UniProt O15198) -0.012
SPPL2B (UniProt Q8TCT7) 0.048
SUOX (UniProt P51687) 0.036
SPART (UniProt Q8N0X7) 0.002
TLK1 (UniProt Q9UKI8) 0.005
STXBP5 (UniProt Q5T5C0) 0.026
TCOF1 isoform 4 (UniProt Q13428) 0.014
TERF2IP (UniProt Q9NYB0) 0.049
TARS2 (UniProt Q9BW92) 0.038
TM9SF2 (UniProt Q99805) -0.021
TIPRL (UniProt O75663) 0.036
SREK1 isoform 2 (UniProt Q8WXA9) -0.084
SNX3 (UniProt O60493) -0.058
STXBP2 isoform 3 (UniProt Q15833) -0.004
SMPD4 isoform 4 (UniProt Q9NXE4) 0.158
TIMM13 (UniProt Q9Y5L4) 0.111
SPTBN1 (UniProt Q01082) 0.046
SUN2 (UniProt Q9UH99) 0.02
TAOK1 (UniProt Q7L7X3) 0.009
SMARCE1 (UniProt Q969G3) 0
SRI (UniProt P30626) 0.121
SNRPB2 (UniProt P08579) 0.042
